From PubChem BioAssay
SENP8 block-1 = human SENP8 protease inhibitors, primary screen, biochemical, fluorescence, Nedd8 protein substrate, uHTS | inhibition, % at 20 µM | recombinant SENP8 | Sentrin-specific protease 8 (Homo sapiens), Q96LD8 | 360,000 compounds, 0.64% hits; in the data active = inhibition mostly above about 40%, no sharp cut-off; inactive = mostly below about 27%
Target sequence (Q96LD8 whole entry, looked up): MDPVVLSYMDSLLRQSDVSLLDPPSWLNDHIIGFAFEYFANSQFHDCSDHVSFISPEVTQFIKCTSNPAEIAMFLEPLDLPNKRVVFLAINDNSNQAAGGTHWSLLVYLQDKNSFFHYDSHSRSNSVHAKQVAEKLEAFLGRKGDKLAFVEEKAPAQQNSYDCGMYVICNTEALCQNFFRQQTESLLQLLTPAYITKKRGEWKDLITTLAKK
AHR activator = AHR activators, primary screen, cell-based, luminescence, luciferase reporter, human | AHR-responsive luciferase reporter cells | activation, % at 5 µM | AID 2796, 2010 | Aryl hydrocarbon receptor (Homo sapiens), P35869 | 320,000 compounds, 2.5% hits; in the data active = activation above about 47%
SENP8 block-2 = SENP8 protease inhibitors, primary screen, biochemical, luminescence | purified SENP8, Z-RLRGG-aminoluciferin cleavage | inhibition, % at 10 µM | 330,000 compounds, 1.2% hits; in the data active = inhibition above about 50%
SENP6 inh = SENP6 protease inhibitors, primary screen, biochemical, luminescence, uHTS; 330,000 compounds, 1.8% hits; inhibition, % at 10 µM; Sentrin-specific protease 6 (Homo sapiens), Q9GZR1; Recombinant SENP6 catalytic domain, aminoluciferin luminescence;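 active = inhibition above about 50% at the single tested dose, limit read from the data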
EBI2 block = EBI2 receptor antagonists, beta-arrestin recruitment, primary screen, cell-based, luminescence, 7a,25-OHC stimulation, uHTS; G-protein coupled receptor 183 (Homo sapiens), P32249; 7a,25-OHC stimulated; inhibition, % at 5 µM; 360,000 compounds, 0.81% hits; AID 651636, 2012; in the data active = inhibition above about 38%;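 also: enzyme fragment complementation signal reports receptor beta-arrestin coupling in cells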
SENP7 block = SENP7 protease inhibitors, primary screen, biochemical, luminescence, uHTS. inhibition, % at 5 µM. 330,000 compounds, 1.5% hits. recombinant SENP7, Z-RLRGG-aminoluciferin luminescence, 40 min. Sentrin-specific protease 7 (Homo sapiens), Q9BQF6;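 active = inhibition above about 50% at the single test dose, limit read from the data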
Target sequence (Q9BQF6 706-1050 limits assumed): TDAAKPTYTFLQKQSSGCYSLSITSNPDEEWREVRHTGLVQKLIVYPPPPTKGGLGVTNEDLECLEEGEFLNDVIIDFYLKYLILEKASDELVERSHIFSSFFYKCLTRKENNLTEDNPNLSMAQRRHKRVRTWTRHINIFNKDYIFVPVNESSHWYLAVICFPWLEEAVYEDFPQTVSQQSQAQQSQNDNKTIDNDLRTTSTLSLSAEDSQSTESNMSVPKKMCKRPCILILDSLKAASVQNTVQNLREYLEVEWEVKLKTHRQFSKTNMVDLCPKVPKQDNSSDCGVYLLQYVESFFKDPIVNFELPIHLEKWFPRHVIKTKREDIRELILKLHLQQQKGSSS
Each line names hits and unclear results; the compound was inactive in the other large screens. Only some compounds are listed: those with a hit (about 5% of all), similar ones and a draw of the others.

O=C(Nc1nnc(SCc2ccc(F)cc2)s1)c1ccccn1	EBI2 block 67 (no result: AHR activator)
Cc1ccc(C(=O)Nc2cccc(C(F)(F)F)c2)cc1Nc1ccccn1	AHR activator 50
Cc1cc(C(C)(C)C)oc1C(=O)O	none
S=C(NCc1ccco1)N1CCN(c2nc(-c3ccccc3)cs2)CC1	none
O=C(CCc1ccccc1)NC(=S)Nc1cccc(C(=O)O)c1	none
COc1ccc(C(=O)Nc2nc3cc4c(cc3s2)OCO4)c(OC)c1	none
CC(=O)c1cc(C)c(OC(=O)c2ccccc2)c(C)c1	none (no result: AHR activator, SENP8 block-2, SENP6 inh, SENP7 block)
CCCc1ccc(OCc2ccc(C(=O)NN)o2)c(OC)c1	AHR activator 56
Cc1cc(C(=O)Nc2sc(C)c(C)c2C#N)c(C)o1	AHR activator 76
CC(O)(C#CCN1CCCCCC1)c1ccccc1 (stereo unspecified)	AHR activator 66
CCCSc1nnc2n(C)c(=O)c3c4c(sc3n12)CCC4	AHR activator 78
NS(=O)(=O)c1ccc(N=Nc2ccc(=O)[nH]c2O)cc1	SENP8 block-1 63.8 (no result: SENP8 block-2, SENP6 inh, SENP7 block)
O=C1COc2ccc(-c3csc(NCC4CCCO4)n3)cc2N1 (stereo unspecified)	AHR activator 77
COC(=O)c1ccc(/C=C/C(=O)OCC(=O)c2ccc[nH]2)cc1	none
CC(C)CCn1c(=O)c2ccccc2n2c(CN3CCOCC3)nnc12	none
Cc1ccc(Cl)cc1NC(=S)NN	none
COc1cc(-c2noc(-c3cccs3)n2)cc(OC)c1OC	AHR activator 48
COc1ccccc1NC(=O)CN(Cc1ccco1)C(=O)c1cc(Cl)c(OC)c(OC)c1	none (no result: AHR activator, SENP8 block-2, SENP6 inh, SENP7 block)
COc1ccc([C@H]2CC(=O)C=C(c3ccc4c(c3)OCO4)C2)cc1	none
O=C(O)c1ccccc1NS(=O)(=O)c1ccc(N/N=C/c2ccc(O)c(O)c2)c([N+](=O)[O-])c1	SENP8 block-1 52.9 (no result: AHR activator, SENP8 block-2, SENP6 inh, SENP7 block)
Cn1nc(-c2ccc(Cl)cc2)c2cc(C(=O)NCCCN3CCCC3)sc21	AHR activator 54.1
CCCCn1c(N)c(N(CCOC)C(=O)CSCc2cccc(C)c2)c(=O)[nH]c1=O	none
C/C(=N\Nc1ccc(C(=O)O)cc1)c1ccc2c(c1)Nc1ccccc1S2	AHR activator 68
CCN1C(=O)C(=CC=CN(C)c2ccccc2)SC1=S	SENP8 block-1 62.5 (no result: AHR activator, SENP8 block-2, SENP6 inh, SENP7 block)
CCc1ccc(NC(=O)c2cnc3scc(C)n3c2=O)cc1	AHR activator 62.7
CCCc1nnc(NC(=O)CN2CCOCC2)s1	none
O=C(O)c1ccc(N=NNc2cccc([N+](=O)[O-])c2)cc1	SENP8 block-1 40.2, SENP8 block-2 95.6, SENP6 inh 94.9, SENP7 block 98.2
O=C1NC(c2ccc3c(c2)OCO3)Nc2ccccc21 (stereo unspecified)	AHR activator 145.3
Cn1nc(-c2ccc(Cl)cc2)c2cc(C(=O)N3CCCC3)sc21	AHR activator 50.1
Cc1cccc(NC(=O)NNC(=O)c2sccc2-n2cccc2)c1	AHR activator 52.8
CCn1cc(-c2ccnc3cc(C(=O)O)nn23)c(C)n1	SENP8 block-2 95
Cc1ccc2nc(-c3ccccn3)cc(C(=O)N3CCN(c4ncccn4)CC3)c2c1	none
c1ccc(-c2noc(COc3ccc4c(c3)OCO4)n2)cc1	none
COc1ccc(NC(=O)c2ccc(Oc3ncccn3)cc2)cc1	none
CCN1/C(=C/c2ccc3cc(C)cc(C)c3[n+]2CC)Sc2cc(C)ccc21	SENP8 block-1 22.8 (no result: AHR activator, SENP8 block-2, SENP6 inh, SENP7 block)
N#Cc1ccccc1S(=O)(=O)N1CCN(Cc2cc3c(cc2Br)OCCO3)CC1	none (no result: AHR activator, SENP8 block-2, SENP6 inh, SENP7 block)
COC(=O)/C=C1\S/C(=N/N=C/c2ccc(Cl)cc2)NC1=O	SENP8 block-1 43.4
CCc1nc(Nc2ccc3c(c2)OCO3)c2oc3ccccc3c2n1	AHR activator 95.5
CC(=O)c1ccc(NC(=O)c2cc3ccccc3o2)cc1	none
O=[N+]([O-])c1cc(S(=O)(=O)N2CCCC2)ccc1NN=C1CCCCC1	none
Cc1cc(C[n+]2cc(Br)ccc2N)c2ncccc2c1	none
CCOc1ccccc1N1CC(C(=O)Nc2cc(Cl)ccc2C)CC1=O (stereo unspecified)	none
CC(C)CN(C(=O)COC(=O)CN1C(=O)c2ccccc2C1=O)c1c(N)n(Cc2ccccc2)c(=O)[nH]c1=O	none
Cc1ccc(C2=NNC(c3ccc(Cl)cc3)=Nc3ccccc32)o1	AHR activator 50.4
COc1ccc(C(C(=O)Nc2ccc(F)cc2)N2CCN(CC(=O)N3CCCC3)CC2)cc1 (stereo unspecified)	none (no result: AHR activator, SENP8 block-2, SENP6 inh, SENP7 block)
COC(=O)[C@]12CCCCC=C1N(Cc1ccco1)C(=O)[C@H](CC(=O)NCc1cccc3ccccc13)C2	none (no result: AHR activator, SENP8 block-2, SENP6 inh, SENP7 block)
Cc1ccc(Cl)cc1NC(=O)Cn1c(C)csc1=O	none
COCCn1c(-c2ccc(F)cc2)nc2cccnc21	none
Cc1ccccc1S(=O)(=O)NC(=O)C1(C)CCN1C(=O)c1cccc2ccccc12 (stereo unspecified)	none (no result: AHR activator, SENP8 block-2, SENP6 inh, SENP7 block)
COc1cc(=O)n(C)c2ccccc12	none
CC(=O)c1c(C)[nH]c(C(=O)Nc2cc(F)ccc2C)c1C	AHR activator 58.2
CCc1cc2c(=O)c(-c3nc(C)cs3)coc2cc1O	AHR activator 60, SENP6 inh 66, SENP7 block 77
CCCn1c(N)c(C(=O)CSc2nc3ccccc3n2CCC#N)c(=O)n(C)c1=O	AHR activator 53.3
COc1ccccc1C(=O)Nc1ccccc1SC(=O)c1ccccc1OC	AHR activator 53
CN(Cc1nc(-c2cccs2)no1)CC(O)c1ccccc1 (stereo unspecified)	none
C/C(=N\Nc1nc(C)cc(-c2ccccc2)n1)c1ccc(C)o1	AHR activator 47.1
COc1ccc(N=[N+]([O-])c2ccc(OC)cc2)cc1	SENP8 block-1 41.3 (no result: AHR activator, SENP8 block-2, SENP6 inh, SENP7 block)
O=C(NCCOc1ccc(Cl)cc1)C(=O)NCC1CCCO1 (stereo unspecified)	none
Cc1[nH]c2ccccc2c1/C=N/NC(=O)c1ccccc1	AHR activator 68.4
O=C(N/N=C/c1ccc2c(c1)OCO2)c1sc2cc(Cl)ccc2c1Cl	none
Cc1nc2oc3ccccc3c(=O)c2cc1C(=O)O	none
Cc1ccc(-n2nc(C)c3c2OC(N)=C(C#N)C3c2cccs2)cc1 (stereo unspecified)	AHR activator 68
CCc1ccc(C(=O)OCC(=O)N(CCOC)c2c(N)n(Cc3ccccc3)c(=O)[nH]c2=O)cc1	none
